Results reported in PubChem BioAssay (NCATS).
Records with an inconclusive call do not appear. Calls of active or inactive are those of the source. Unless noted, the call rests on the fitted dose curve; in most records, active means well fitted curve in the direction sought with a large enough effect; inconclusive means small, poorly fitted or top-dose-only effect, or another doubt; inactive means no such curve, though single readings can be large; an effect the other way counts as inactive or inconclusive.

Experiments:
[1] = qHTS to identify inhibitors of the type 1 interferon - major histocompatibility complex class I in skeletal muscle: primary screen against the NCATS Mechanism Interrogation Plate v5.0 (MIPE) Libary (AID 1347411); further: nearly all actives have a fitted effect of over 65% in size; further: potency means the concentration at half of the fitted maximal effect;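 on activity change, negative = inhibition: plate controls were vehicle for no effect and reference inhibitor for full effect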
Method in brief: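 HLA-B HiBit myoblasts, dexamethasone-free medium + 4 ng/ml IFN-b, 24 h compound, 11-pt 1:3 from 46 uM final. Readout: Nano-Glo HiBiT lytic luminescence after 10 min lysis, RT.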

[2] = target: Calcium and integrin-binding protein 1 (Homo sapiens) (UniProt Q99828); experiment: Primary qHTS for Identification of Calcium Integrin Binding Protein 1 (CIB1) Competitor (AID 1508620);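 further: GST tagged CIB1 binding a fluorescein labelled alphaIIb integrin peptide tracer; top concentration of the series differs between compounds; on the % scale 0 is the no-effect control and ±100 the full control effect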
Method in brief: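 CIB1-GST (1 uM final) and compound incubated 15 min at room temperature before adding FITC-alphaIIb peptide tracer (100 nM final). Competition for binding read by fluorescence polarization (ex 480, em 540) after another 15 min at room temperature.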

[3] = Primary qHTS for small molecule stabilizers of the endoplasmic reticulum resident proteome: Secreted ER Calcium Modulated Protein (SERCaMP) assay (AID 1508630); further: on the % scale 0 is the no-effect control and ±100 the full control effect
Method in brief: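 The SH-SY5Y reporter protocol was run at 3 concentrations up to 38.3 uM (primary) or 11 concentrations (follow-up): 16 h compound, 100 nM thapsigargin for 4 h, then extracellular luciferase luminescence.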

[4] = target: Cytochrome P450 2D6 (Homo sapiens) (UniProt P10635); experiment: Cytochrome P450 family 2 subfamily D member 6 (CYP2D6) small molecule antagonists: luciferase biochemical (cell-free) qHTS assay (AID 1645840; active means well fitted curve in the direction sought with a large enough effect in the repeat runs; an effect the other way counts as inactive or inconclusive; further: nearly all actives have a fitted effect of over 55% in size; further: potency means the concentration at half of the fitted maximal effect; on activity change, negative = inhibition: series mostly up to about 57 µM; on the % scale 0 is the no-effect control and ±100 the full control effect)
Method in brief: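 P450-Glo CYP2D6 system: proluciferin substrate converted by enzyme to luciferin, read by luminescence proportional to activity. Enzyme-substrate mix with compound 10 min at room temperature, then NADPH regeneration 1 h before detection reagent.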

[5] = target: Cytochrome P450 2C9 (Homo sapiens) (UniProt P11712); experiment: Cytochrome P450 family 2 subfamily C member 9 (CYP2C9) small molecule antagonists: luciferase biochemical (cell-free) qHTS assay (AID 1645842; active means well fitted curve in the direction sought with a large enough effect in the repeat runs; an effect the other way counts as inactive or inconclusive; further: nearly all actives have a fitted effect of over 55% in size; further: potency means the concentration at half of the fitted maximal effect)
Method in brief: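 P450-Glo CYP2C9 system: proluciferin substrate with enzyme in mix containing 0.4% BSA, 10 min at room temperature, then NADPH regeneration solution added and incubated 1 h at 37C. Detection reagent stopped reaction; luminescence read after 20 min as RLU.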

[6] = Primary qHTS for inhibitors of nuclear receptor binding SET domain protein 2 (NSD2) in an isogenic RCH-ACV NSD2 p.E1099K mutant (9B) (AID 1645876); further: nearly all actives have a fitted effect of over 70% in size; further: potency means the concentration at half of the fitted maximal effect
[7] = Primary qHTS for inhibitors of nuclear receptor binding SET domain protein 2 (NSD2) in an RCH-ACV wild type WT cells (2C) (AID 1645877); further: nearly all actives have a fitted effect of over 70% in size; further: potency means the concentration at half of the fitted maximal effect
[8] = qHTS to identify inhibitors of the type 1 interferon - major histocompatibility complex class I in skeletal muscle: primary screen against the NCATS Pharmaceutical Collection (AID 1347407);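 further: luminescence of HiBiT knocked into endogenous HLA-B as interferon-induced MHC class I level; on the % scale 0 is the no-effect control and ±100 the full control effect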
Method in brief: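 HLA-B HiBiT myoblasts, dexamethasone-free growth medium + 4 ng/ml IFN-b; compounds pinned 1 h after seeding, […] from 46 uM; 24 h, 37 C, 5% CO2; lytic HiBiT detection, 10 min RT, luminescence.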

[9] = target: Protein phosphatase 1D (Homo sapiens) (UniProt O15297); experiment: RapidFire Mass Spectrometry qHTS Assay for Modulators of WT P53-Induced Phosphatase 1 (WIP1) (AID 1347424);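 further: amount of dephosphorylated VEPPL-S-QETFS peptide product formed by WIP1; series mostly up to about 63 µM; plate controls were DMSO wells for no effect and GSK830371 inhibitor control at 10 µM for full effect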
Method in brief: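 RapidFire mass spectrometry measured dephosphorylated peptide after 5 min room-temperature reaction of 2 uM VEPPL-pS-QETFS with 10 nM WIP1 (50 mM Tris-HCl pH 7.5, 30 mM MgCl2, 0.1 mM EGTA, BSA), following 1 hr compound preincubation; 1 uM isotope-labelled product standard.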

[10] = target: Protein phosphatase 1D (Homo sapiens) (UniProt O15297); experiment: Rhodamine-PBP qHTS Assay for Modulators of WT P53-Induced Phosphatase 1 (WIP1) (AID 1347425); further: % of control where 0% means no effect
Method in brief: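 The read-out is the change in Rhodamine-PBP fluorescence (f1 - f0, ex 525/em 598 nm) as Pi is released, read each minute for 11 min. Final reaction: 5 nM WIP1, 10 uM phosphopeptide VEPPL-pS-QETFS, 10 uM Rh-PBP, 50 mM Tris-HCl pH 7.5, 30 mM MgCl2. Compound was preincubated with enzyme for 1 hour at room temperature.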

[11] = Primary qHTS for inhibitors of La Crosse Virus (LACV) - induced cell death in SH-SY5Y cells (AID 1508616);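 further: top concentration of the series differs between compounds; 0% = infected DMSO wells and 100% = uninfected DMSO wells; higher means more rescue of cells from virus-induced death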
Method in brief: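 Cytopathicity rescue screen: compounds pinned onto SH-SY5Y cells, which are then infected with LACV (MOI 0.01) and held 6 days at 37C. Percent activity is scaled between infected DMSO control and uninfected DMSO control.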

[12] = A High-Content qHTS Against Drug Library for the Identification of Small Molecules that Inhibit DYT1 Early Onset Primary Dystonia-Associated Cell Pathology (AID 1645839; calls by dose curve; further: series mostly up to about 46 µM)
Method in brief: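 High-content imaging quantified EGFP-TorsinA mislocalization in HEK293-derived cells inducibly expressing DYT1 mutant torsinA, after 48 h exposure to compound given together with tetracycline induction. Cell count served as a toxicity channel alongside %pathology.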

Sequence of Protein phosphatase 1D (Homo sapiens) (O15297 whole entry, looked up): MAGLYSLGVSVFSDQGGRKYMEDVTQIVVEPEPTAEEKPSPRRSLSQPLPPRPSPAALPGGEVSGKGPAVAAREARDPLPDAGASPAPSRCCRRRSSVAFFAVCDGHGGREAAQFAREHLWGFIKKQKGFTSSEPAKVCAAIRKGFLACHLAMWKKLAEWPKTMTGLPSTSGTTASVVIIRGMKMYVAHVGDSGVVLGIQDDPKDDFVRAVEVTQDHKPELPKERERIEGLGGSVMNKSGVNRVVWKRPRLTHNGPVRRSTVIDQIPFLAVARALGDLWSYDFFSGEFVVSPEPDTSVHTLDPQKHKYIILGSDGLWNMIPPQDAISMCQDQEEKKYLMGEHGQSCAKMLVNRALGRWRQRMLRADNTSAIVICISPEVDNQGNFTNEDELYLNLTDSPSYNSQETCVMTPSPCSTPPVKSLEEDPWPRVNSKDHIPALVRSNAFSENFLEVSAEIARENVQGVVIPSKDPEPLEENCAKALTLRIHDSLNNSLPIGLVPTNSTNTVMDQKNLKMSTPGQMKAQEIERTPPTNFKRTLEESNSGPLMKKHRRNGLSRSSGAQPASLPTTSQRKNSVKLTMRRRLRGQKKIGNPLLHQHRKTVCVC
Sequence of Cytochrome P450 2D6 (Homo sapiens) (P10635 whole entry, looked up): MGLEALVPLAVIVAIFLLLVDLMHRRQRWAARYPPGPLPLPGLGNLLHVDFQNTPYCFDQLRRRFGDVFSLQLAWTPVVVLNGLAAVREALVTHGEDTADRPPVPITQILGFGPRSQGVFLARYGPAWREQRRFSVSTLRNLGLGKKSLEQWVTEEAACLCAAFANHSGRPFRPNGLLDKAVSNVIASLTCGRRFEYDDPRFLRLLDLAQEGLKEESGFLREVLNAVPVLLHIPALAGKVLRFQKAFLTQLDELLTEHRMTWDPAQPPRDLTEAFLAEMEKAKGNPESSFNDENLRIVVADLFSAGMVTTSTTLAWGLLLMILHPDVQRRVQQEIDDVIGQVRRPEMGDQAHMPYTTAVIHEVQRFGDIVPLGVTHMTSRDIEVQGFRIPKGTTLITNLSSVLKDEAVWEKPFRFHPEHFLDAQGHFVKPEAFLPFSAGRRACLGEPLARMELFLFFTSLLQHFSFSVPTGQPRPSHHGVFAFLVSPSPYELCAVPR
Sequence of Calcium and integrin-binding protein 1 (Homo sapiens) (Q99828 whole entry, looked up): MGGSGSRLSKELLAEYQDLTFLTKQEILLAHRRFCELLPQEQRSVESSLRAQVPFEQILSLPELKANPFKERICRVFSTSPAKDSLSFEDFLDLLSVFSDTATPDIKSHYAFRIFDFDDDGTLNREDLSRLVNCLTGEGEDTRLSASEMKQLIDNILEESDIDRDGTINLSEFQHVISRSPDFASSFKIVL
Sequence of Cytochrome P450 2C9 (Homo sapiens) (P11712 whole entry, looked up): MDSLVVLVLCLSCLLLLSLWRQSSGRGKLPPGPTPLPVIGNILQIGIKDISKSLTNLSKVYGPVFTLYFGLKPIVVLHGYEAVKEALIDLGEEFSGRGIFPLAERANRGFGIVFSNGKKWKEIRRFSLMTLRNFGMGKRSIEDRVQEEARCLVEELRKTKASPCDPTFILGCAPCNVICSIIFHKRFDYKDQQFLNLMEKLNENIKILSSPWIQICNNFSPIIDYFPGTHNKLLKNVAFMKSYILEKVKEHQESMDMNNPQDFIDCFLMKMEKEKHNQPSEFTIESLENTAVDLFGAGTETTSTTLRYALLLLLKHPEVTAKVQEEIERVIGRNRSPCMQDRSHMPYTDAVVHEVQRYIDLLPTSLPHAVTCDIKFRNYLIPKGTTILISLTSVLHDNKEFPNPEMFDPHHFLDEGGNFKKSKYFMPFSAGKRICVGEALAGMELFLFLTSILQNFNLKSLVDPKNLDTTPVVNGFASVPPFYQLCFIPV

NC(=O)c1cccc(-c2cccc(OC(=O)NC3CCCCC3)c2)c1
inactive: Potency [1] | Potency [2] | outcome [3] | Potency [4] | Potency [5] | Potency [6] | Potency [7]

CCn1c(=O)c2c(nc(C=Cc3ccc(OC)c(OC)c3)n2C)n(CC)c1=O
inactive: outcome [8] | Potency [9] | outcome [10] | outcome [11] | Potency [2] | outcome [3] | outcome [12] | Potency [4] | Potency [6] | Potency [7]

CCCc1nc(C(C)(C)O)c(C(=O)O)n1Cc1ccc(-c2ccccc2-c2nn[nH]n2)cc1
inactive: Potency [1] | Potency [2] | outcome [3] | Potency [4] | Potency [5] | Potency [6] | Potency [7]

Nc1ccn(C[C@@H](CO)OCP(=O)(O)O)c(=O)n1
inactive: activity change, negative = inhibition [1] -9.6% [at 8.44 µM] | Potency [2]

O=C1CSC(=O)N1C(CCc1ccncc1)COc1ccc(-c2cccc([N+](=O)[O-])c2)cc1 (configuration not stated)
active: Potency [6] 14.8 µM | Potency [7] 11.8 µM
inactive: Potency [1] | Potency [2] | outcome [3] | Potency [4]

Cn1cc(CNCC2CCN(c3ncc(C(=O)NO)cn3)CC2)c2ccccc21
inactive: Potency [2] | outcome [3] | Potency [5]
active: Potency [1] 0.117 µM | Potency [4] 3.38 µM | Potency [6] 0.742 µM | Potency [7] 0.742 µM

N[C@H]1CN(c2c(F)cc3c(=O)c(C(=O)O)cn(C4C[C@@H]4F)c3c2Cl)CC12CC2 (some centres not stated)
inactive: outcome [8] | Potency [9] | outcome [10] | outcome [11] | outcome [3] | outcome [12] | Potency [4] | Potency [5]

Cc1ccccc1C(=O)Nc1ccc(C(=O)N2CCCC(O)c3cc(Cl)ccc32)c(C)c1 (configuration not stated)
active: Potency [5] 27.5 µM | Potency [6] 13.3 µM | Potency [7] 15 µM
inactive: outcome [8] | Potency [1] | Potency [9] | outcome [10] | outcome [11] | Potency [2] | outcome [3]
